Tests used:
Assay in all cases: log2 ratio of Biotin-Ahx-Ub-VS probe labelling (fragment/DMSO); higher = less target engagement (more negative = stronger competition), active = hit call of the paper (q ≤ 0.05, log2 ratio ≤ -1)
Details in all cases: compound concentration: 200 uM; treatment time: 3 h
USP34 = USP34 (UniProt Q70CQ2)
How it was run: (§1)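 Triplicate samples of HEK293T lysate, 495 µg each, received fragment at 200 µM or vehicle for 3 h, followed by Biotin-Ahx-Ub-VS (0.5 µM final) for 1 h. After NeutrAvidin enrichment of labelled DUBs and LysC/trypsin digestion, peptides were run by diaPASEF LC-MS/MS. The values are average log2 fragment/vehicle ratios from global-median-normalised Spectronaut label-free quantities, tested by unpaired t-test on proteins having ≥2 unique peptides.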

USP36 = molecular target: T1, USP36 (UniProt Q9P275)
T1 sequence (whole entry): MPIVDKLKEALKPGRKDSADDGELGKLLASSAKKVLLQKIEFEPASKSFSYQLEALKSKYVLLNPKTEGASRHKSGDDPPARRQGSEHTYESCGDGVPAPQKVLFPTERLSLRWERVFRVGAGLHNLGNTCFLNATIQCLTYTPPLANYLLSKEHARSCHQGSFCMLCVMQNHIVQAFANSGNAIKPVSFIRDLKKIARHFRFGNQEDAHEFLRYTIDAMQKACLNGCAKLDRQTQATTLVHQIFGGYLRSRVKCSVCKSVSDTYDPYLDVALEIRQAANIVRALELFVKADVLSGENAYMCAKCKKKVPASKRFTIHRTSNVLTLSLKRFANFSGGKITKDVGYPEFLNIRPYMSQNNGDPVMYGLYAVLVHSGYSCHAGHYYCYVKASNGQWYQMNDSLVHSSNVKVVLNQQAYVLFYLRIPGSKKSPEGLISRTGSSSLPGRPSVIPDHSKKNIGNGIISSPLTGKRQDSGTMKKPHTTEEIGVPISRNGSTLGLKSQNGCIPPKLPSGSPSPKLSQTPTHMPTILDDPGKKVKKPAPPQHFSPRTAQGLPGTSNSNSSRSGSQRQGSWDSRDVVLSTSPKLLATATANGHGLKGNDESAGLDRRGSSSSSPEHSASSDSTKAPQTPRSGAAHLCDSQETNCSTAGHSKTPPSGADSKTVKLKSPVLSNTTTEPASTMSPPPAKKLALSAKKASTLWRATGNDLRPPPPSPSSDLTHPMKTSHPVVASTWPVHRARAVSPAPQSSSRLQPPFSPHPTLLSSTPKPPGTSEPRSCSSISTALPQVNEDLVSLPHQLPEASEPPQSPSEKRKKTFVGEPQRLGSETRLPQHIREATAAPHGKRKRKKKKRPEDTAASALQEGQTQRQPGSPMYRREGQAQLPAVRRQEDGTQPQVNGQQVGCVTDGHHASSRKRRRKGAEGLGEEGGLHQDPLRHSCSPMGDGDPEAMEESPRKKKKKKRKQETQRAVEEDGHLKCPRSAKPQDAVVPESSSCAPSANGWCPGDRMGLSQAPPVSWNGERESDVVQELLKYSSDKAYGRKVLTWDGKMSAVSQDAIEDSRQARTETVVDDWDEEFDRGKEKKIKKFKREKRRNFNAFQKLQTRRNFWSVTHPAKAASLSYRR
How it was run: as §1

USP38 = molecular target: T2, USP38 (UniProt Q8NB14)
T2 sequence (whole entry): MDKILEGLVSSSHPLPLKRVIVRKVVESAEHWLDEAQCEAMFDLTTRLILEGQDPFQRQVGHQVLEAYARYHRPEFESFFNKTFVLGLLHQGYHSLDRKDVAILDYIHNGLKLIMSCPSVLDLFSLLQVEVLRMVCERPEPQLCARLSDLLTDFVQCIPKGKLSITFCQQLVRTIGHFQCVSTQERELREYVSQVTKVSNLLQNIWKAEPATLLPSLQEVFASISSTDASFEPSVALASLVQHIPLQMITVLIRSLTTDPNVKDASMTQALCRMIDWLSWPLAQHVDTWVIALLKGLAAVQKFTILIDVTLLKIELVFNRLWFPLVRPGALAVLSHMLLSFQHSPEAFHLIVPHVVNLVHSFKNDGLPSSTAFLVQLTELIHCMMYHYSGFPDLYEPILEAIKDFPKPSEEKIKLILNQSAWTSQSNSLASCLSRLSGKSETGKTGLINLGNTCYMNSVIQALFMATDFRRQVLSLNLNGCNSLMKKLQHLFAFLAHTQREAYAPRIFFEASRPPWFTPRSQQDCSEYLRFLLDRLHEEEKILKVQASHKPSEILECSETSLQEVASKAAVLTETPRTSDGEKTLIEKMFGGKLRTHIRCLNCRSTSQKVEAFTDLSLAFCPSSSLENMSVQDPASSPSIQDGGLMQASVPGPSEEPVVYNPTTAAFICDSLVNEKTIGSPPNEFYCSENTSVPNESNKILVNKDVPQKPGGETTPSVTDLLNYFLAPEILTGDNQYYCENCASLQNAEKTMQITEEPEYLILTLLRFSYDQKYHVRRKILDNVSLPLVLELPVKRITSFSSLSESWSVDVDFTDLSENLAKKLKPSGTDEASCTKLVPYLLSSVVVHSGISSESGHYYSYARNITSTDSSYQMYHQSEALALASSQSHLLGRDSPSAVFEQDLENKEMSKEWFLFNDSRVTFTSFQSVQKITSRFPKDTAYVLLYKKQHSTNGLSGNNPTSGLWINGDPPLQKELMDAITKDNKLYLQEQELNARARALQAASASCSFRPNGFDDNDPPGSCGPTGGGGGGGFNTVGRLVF
How it was run: as §1

USP39 = molecular target: T3, USP39 (UniProt Q53GS9)
T3 sequence (whole entry): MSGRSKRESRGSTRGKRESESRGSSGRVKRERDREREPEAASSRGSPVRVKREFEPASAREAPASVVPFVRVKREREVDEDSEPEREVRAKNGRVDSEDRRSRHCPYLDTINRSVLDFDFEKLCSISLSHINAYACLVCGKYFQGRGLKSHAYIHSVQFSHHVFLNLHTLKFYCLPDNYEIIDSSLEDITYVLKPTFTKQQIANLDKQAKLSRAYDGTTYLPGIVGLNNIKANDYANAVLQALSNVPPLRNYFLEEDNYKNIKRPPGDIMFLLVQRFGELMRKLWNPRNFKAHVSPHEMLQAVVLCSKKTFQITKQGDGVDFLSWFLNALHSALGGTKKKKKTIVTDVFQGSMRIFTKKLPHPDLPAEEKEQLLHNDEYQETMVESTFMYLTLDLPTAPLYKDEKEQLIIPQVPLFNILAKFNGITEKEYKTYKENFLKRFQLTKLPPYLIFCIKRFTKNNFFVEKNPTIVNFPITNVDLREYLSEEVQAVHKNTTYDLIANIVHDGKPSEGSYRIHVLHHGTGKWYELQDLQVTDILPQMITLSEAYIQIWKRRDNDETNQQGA
How it was run: as §1

USP4 = molecular target: T4, USP4 (UniProt Q13107)
T4 sequence (whole entry): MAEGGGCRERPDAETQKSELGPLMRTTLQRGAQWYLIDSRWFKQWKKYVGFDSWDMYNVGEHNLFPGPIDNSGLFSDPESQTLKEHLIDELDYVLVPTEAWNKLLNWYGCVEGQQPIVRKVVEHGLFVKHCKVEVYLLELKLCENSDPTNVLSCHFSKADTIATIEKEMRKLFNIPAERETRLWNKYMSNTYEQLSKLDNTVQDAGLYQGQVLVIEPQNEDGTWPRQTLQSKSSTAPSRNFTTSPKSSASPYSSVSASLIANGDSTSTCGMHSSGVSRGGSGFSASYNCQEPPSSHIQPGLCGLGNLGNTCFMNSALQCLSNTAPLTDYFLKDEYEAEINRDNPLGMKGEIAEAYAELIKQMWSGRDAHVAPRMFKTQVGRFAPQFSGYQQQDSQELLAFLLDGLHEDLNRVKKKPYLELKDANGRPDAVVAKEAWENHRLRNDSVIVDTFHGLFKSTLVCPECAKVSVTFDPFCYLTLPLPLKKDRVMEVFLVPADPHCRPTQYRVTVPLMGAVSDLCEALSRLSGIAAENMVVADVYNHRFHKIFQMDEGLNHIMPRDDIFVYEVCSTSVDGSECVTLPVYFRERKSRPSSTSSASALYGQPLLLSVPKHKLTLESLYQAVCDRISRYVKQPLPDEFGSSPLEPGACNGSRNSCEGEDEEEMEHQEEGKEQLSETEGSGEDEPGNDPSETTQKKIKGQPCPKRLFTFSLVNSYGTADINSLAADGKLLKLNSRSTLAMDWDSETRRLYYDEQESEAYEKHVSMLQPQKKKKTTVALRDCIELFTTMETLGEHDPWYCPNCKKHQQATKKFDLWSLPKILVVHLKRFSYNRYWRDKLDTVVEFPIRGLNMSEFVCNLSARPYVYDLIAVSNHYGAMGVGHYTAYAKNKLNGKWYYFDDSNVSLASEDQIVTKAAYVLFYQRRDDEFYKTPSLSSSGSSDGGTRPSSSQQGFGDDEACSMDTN
How it was run: as §1

Measured: log2 ratio of Biotin-Ahx-Ub-VS probe labelling

USP34, sequence (Q70CQ2 whole entry, the tested form may be a part): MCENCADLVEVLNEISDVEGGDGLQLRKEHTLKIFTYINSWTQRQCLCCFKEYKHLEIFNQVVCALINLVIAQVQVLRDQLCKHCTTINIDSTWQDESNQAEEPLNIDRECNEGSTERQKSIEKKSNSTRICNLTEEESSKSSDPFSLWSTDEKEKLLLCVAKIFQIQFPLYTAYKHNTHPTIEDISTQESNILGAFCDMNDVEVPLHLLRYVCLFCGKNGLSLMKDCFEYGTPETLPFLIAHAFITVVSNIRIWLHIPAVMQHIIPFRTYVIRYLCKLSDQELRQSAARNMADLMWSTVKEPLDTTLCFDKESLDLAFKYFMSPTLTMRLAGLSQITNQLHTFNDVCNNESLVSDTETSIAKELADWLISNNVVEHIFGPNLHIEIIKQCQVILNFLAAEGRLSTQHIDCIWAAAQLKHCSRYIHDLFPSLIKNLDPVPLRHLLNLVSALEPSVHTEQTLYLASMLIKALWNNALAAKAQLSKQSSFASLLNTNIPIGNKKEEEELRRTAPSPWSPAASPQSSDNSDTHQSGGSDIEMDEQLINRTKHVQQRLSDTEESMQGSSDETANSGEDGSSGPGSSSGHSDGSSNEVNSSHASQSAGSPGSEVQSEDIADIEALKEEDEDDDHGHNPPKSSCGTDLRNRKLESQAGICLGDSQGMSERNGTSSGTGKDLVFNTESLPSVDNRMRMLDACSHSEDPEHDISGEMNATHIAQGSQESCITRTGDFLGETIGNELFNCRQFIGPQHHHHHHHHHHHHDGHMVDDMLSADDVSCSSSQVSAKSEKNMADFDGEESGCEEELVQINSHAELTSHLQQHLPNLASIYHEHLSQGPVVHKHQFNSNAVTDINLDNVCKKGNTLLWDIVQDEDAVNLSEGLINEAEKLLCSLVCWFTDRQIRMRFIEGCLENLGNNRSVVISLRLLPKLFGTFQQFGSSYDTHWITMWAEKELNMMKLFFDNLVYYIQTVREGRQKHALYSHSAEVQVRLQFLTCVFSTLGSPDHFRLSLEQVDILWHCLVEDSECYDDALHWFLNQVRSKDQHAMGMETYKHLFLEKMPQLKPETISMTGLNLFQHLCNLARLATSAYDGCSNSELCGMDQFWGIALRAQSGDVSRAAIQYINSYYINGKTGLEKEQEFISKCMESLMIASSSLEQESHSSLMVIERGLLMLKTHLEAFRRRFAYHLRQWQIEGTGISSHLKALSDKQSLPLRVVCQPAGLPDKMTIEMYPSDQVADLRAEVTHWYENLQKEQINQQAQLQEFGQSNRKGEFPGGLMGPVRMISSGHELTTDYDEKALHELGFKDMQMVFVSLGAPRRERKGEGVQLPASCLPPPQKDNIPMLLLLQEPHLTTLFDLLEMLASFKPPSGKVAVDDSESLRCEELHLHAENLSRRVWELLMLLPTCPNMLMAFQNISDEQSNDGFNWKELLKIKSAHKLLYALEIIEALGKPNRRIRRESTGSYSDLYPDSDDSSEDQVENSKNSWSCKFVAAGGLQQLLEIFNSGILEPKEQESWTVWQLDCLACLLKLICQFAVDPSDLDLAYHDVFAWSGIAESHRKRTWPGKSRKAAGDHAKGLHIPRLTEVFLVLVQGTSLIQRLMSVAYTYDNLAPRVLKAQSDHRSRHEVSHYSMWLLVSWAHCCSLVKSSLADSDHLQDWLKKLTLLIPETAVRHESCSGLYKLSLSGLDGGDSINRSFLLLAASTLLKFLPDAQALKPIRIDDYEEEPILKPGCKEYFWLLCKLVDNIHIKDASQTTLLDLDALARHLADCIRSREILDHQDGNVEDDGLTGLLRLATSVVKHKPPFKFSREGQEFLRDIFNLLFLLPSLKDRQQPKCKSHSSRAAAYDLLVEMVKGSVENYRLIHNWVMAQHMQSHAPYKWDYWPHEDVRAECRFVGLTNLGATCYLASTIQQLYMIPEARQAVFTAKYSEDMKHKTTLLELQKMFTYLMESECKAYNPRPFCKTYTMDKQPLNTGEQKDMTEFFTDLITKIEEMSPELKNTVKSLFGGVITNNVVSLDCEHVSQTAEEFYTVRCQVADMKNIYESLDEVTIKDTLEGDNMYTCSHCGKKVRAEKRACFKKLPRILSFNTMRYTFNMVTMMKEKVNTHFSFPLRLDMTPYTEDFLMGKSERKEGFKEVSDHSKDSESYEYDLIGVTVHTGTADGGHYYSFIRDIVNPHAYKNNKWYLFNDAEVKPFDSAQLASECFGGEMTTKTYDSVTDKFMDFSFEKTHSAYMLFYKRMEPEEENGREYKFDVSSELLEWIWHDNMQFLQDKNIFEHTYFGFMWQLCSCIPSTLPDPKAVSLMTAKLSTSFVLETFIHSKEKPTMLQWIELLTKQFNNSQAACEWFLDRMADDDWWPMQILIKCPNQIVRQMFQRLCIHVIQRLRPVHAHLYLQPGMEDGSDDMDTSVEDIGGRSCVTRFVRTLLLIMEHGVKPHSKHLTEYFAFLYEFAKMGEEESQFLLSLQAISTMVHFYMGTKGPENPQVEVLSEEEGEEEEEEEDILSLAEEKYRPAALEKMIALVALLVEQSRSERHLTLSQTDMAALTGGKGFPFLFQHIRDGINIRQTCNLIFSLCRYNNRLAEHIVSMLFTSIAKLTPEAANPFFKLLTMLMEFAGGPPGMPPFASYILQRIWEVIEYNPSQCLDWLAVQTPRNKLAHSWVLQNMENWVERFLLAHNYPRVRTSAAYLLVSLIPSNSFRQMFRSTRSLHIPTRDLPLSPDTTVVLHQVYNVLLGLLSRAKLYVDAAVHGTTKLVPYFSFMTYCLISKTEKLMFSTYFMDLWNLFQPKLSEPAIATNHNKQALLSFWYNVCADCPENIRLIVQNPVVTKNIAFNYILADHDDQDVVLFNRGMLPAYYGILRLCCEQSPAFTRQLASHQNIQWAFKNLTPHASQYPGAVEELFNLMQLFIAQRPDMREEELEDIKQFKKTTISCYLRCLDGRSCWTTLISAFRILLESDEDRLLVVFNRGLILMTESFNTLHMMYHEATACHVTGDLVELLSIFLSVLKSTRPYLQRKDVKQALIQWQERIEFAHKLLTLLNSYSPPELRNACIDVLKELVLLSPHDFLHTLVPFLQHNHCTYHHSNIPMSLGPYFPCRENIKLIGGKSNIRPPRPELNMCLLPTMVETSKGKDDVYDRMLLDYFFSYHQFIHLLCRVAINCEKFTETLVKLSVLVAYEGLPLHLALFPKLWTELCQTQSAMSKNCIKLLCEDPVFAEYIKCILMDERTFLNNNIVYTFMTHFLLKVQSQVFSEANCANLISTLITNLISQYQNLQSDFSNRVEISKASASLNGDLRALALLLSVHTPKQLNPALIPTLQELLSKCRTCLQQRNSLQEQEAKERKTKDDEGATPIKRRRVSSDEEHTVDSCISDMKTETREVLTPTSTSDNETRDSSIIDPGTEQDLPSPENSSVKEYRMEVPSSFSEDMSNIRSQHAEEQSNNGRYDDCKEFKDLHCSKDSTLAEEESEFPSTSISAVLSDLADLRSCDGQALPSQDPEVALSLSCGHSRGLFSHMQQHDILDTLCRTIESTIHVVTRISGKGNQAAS

Cc1cc(NC(=O)CCl)n(-c2ccccc2)n1
inactive: USP34 -0.374 | USP36 -0.0233 | USP38 -0.067 | USP39 -0.12 | USP4 0.0467

Source: the supplement of paper PMC11732987, “Enantioselective OTUD7B fragment discovery through chemoproteomics screening and high-throughput optimisation” (Communications Chemistry, 2025)
